Test [1] in a line: NCI Yeast Anticancer Drug Screen. Data for the rad50 strain (AID 155).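 Also: 0% = growth of vehicle-only cultures of the same strain.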 The settings on record: S. cerevisiae rad50 strain growth inhibition, stronger effect = higher value. In outline:
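Relative growth inhibition (compound vs vehicle) was measured in yeast with a defined repair-gene alteration.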

Test [2] can be described thus: NCI Yeast Anticancer Drug Screen. Data for the mec2-1 strain (AID 157). The settings on record: S. cerevisiae mec2-1 strain, stronger effect = higher value. The procedure, abridged:
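Cells of the genetically defined mec2-1 yeast strain are incubated with test compound. Inhibition of growth is calculated against vehicle-treated controls.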

Test [3] can be described thus: NCI Yeast Anticancer Drug Screen. Data for the sgs1 mgt1 strain (AID 161).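 Also: 0% = growth of cultures given vehicle only.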 As to conditions: S. cerevisiae sgs1 mgt1 strain, stronger effect = higher value. The procedure, abridged: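 Test agents were incubated with a DNA-repair-mutant yeast strain. Growth was then read and compared against vehicle-treated controls.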
Test [4] is described as follows: NCI Yeast Anticancer Drug Screen. Data for the cln2 rad14 strain (AID 165).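 Also: 0% = growth equal to vehicle treated cultures.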 The settings on record: S. cerevisiae cln2 rad14 strain, stronger effect = higher value. The procedure, abridged:
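The screen exposed genetically defined yeast (cln2 rad14) to test compounds and scored growth inhibition relative to vehicle-treated controls.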

A short description of test [5]: NCI Yeast Anticancer Drug Screen. Data for the bub3 strain (AID 167). As to conditions: S. cerevisiae bub3 mutant strain, stronger effect = higher value. In outline:
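Screening used yeast with an engineered genetic alteration affecting cell cycle control. Compound-exposed cultures were compared with vehicle cultures, and reduced growth was taken as inhibition.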

A short description of test [6]: NCI Yeast Anticancer Drug Screen. Data for the mlh1 rad18 strain (AID 175). As to conditions: S. cerevisiae mlh1 rad18 strain growth inhibition, stronger effect = higher value. In outline:
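Compound-treated yeast growth, normalised to vehicle controls. Strain bears defined DNA repair mutations.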

The mark [7] stands for this setting: at 5.0 µM (retest, dose inferred, filed as 0.5).
Where [8] appears, read: at 50.0 µM (retest, dose inferred, filed as 5.0).

Compounds without any hit were thinned out: in the full panel of roughly 79,000, 15% have a hit. Unmarked numbers belong to inactive results. The source made the active and inactive calls. Rule as the data show it: active = growth inhibition above about 70%; inactive = the rest.

For the compound `[N-]=[N+]=NC1=CC(=O)c2cccc3cccc1c23`, the growth inhibition in test [1] (setting [7]) is 45%; in test [1] (setting [8]), 99% (active); in test [1] (at 50.0 µM), 80.8% (active); in test [2] (setting [7]), 31%; in test [2] (setting [8]), 99% (active); in test [2] (at 50.0 µM), 86.5% (active). The growth inhibition was 65% in test [3] (setting [7]); 99% (active) in test [3] (setting [8]); 87.6% (active) in test [3] (at 50.0 µM); 47% in test [4] (setting [7]); 98% (active) in test [4] (setting [8]); 80.1% (active) in test [4] (at 50.0 µM). Besides, the growth inhibition is 32% in test [5] (setting [7]); 99% (active) in test [5] (setting [8]); 89% (active) in test [5] (at 50.0 µM); 72% (active) in test [6] (setting [7]); 99% (active) in test [6] (setting [8]); 89.5% (active) in test [6] (at 50.0 µM).

On to `Nc1ccc(-c2nc3ccccc3s2)cc1`, for which the growth inhibition in test [1] (setting [7]) is 21%; in test [1] (setting [8]), 96% (active); in test [1] (at 50.0 µM), 89.8% (active); in test [2] (setting [7]) it was 2%; in test [2] (setting [8]) it was 100% (active); in test [2] (at 50.0 µM), 91.8% (active). Besides, the growth inhibition in test [3] (setting [7]) was -3%; in test [3] (setting [8]), 99% (active); in test [3] (at 50.0 µM) it was 88.4% (active); in test [4] (setting [7]), 8%; in test [4] (setting [8]) it was 85% (active); in test [4] (at 50.0 µM), 87.6% (active). Moreover, the growth inhibition in test [5] (setting [7]) was -2%; in test [5] (setting [8]), 99% (active); in test [5] (at 50.0 µM), 86.2% (active); in test [6] (setting [7]), 10%; in test [6] (setting [8]) it was 98% (active); in test [6] (at 50.0 µM) it was 84.6% (active).

As for `CCC1=C(c2ccc(OC(C)=O)cc2)Cc2cc(OC(C)=O)ccc21`, the growth inhibition in test [1] (setting [7]) was -14%; in test [1] (setting [8]) it was 64%; in test [1] (at 50.0 µM) it was -4.5%; in test [2] (setting [7]), -13%; in test [2] (setting [8]) it was 67%; in test [2] (at 50.0 µM), -9%. Besides, the growth inhibition in test [3] (setting [7]) was -3%; in test [3] (setting [8]) it was 72% (active); in test [3] (at 50.0 µM), 5.55%; in test [4] (setting [7]), -9%; in test [4] (setting [8]) it was 79% (active); in test [4] (at 50.0 µM), 4%. Moreover, the growth inhibition is -3% in test [5] (setting [7]); 83% (active) in test [5] (setting [8]); 26% in test [5] (at 50.0 µM); -13% in test [6] (setting [7]); 84% (active) in test [6] (setting [8]); 4.55% in test [6] (at 50.0 µM).

As for `CCc1cccc(C)c1NC(=O)C1=C(C)NC(C)=C(C(=O)Nc2c(C)cccc2CC)C1c1ccc2c(c1)OCO2`, the growth inhibition in test [1] (setting [7]) is 32%; in test [1] (setting [8]), 32%; in test [1] (at 50.0 µM) it was 91.2% (active); in test [2] (setting [7]) it was 27%; in test [2] (setting [8]) it was 27%; in test [2] (at 50.0 µM), 89.3% (active). Further, the growth inhibition in test [3] (setting [7]) was 33%; in test [3] (setting [8]), 33%; in test [3] (at 50.0 µM), 89.6% (active); in test [4] (setting [7]), 20%; in test [4] (setting [8]), 20%; in test [4] (at 50.0 µM), 84.2% (active). Further, the growth inhibition in test [5] (setting [7]) was 26%; in test [5] (setting [8]), 26%; in test [5] (at 50.0 µM), 90% (active); in test [6] (setting [7]), 37%; in test [6] (setting [8]), 37%; in test [6] (at 50.0 µM), 87.2% (active).

For `c1ccc2nc3[nH]c4ccccc4c3cc2c1`, the growth inhibition in test [1] (setting [7]) was 24%; in test [1] (setting [8]) it was 87% (active); in test [1] (at 50.0 µM), 85.2% (active); in test [2] (setting [7]), 18%; in test [2] (setting [8]) it was 52%; in test [2] (at 50.0 µM), 53.6%. In addition, the growth inhibition in test [3] (setting [7]) was 14%; in test [3] (setting [8]), 40%; in test [3] (at 50.0 µM), 50.8%; in test [4] (setting [7]), 22%; in test [4] (setting [8]), 39%; in test [4] (at 50.0 µM), 44.8%. Also, the growth inhibition in test [5] (setting [7]) was 18%; in test [5] (setting [8]), 46%; in test [5] (at 50.0 µM), 50.6%; in test [6] (setting [7]) it was 18%; in test [6] (setting [8]), 45%; in test [6] (at 50.0 µM), 69.2%.

Take `O=c1oc2c(-c3ccccc3)cccc2c(O)c1-c1ccccc1`: the growth inhibition in test [1] (setting [7]) is -2%; in test [1] (setting [8]), 58%; in test [1] (at 50.0 µM) it was 48.6%; in test [2] (setting [7]), -2%; in test [2] (setting [8]), 86% (active); in test [2] (at 50.0 µM) it was 60.2%. For the same compound, the growth inhibition in test [3] (setting [7]) was 3%; in test [3] (setting [8]) it was 87% (active); in test [3] (at 50.0 µM), 58.9%; in test [4] (setting [7]) it was 0%; in test [4] (setting [8]) it was 36%; in test [4] (at 50.0 µM), 33%. The growth inhibition is -4% in test [5] (setting [7]); 79% (active) in test [5] (setting [8]); 55% in test [5] (at 50.0 µM); 0% in test [6] (setting [7]); 81% (active) in test [6] (setting [8]); 70.5% (active) in test [6] (at 50.0 µM).

Consider `COc1c(OC)c(C2(O)C(=O)N(C)c3ccccc32)c(OC)c(OC)c1C1(O)C(=O)N(C)c2ccccc21` (stereo not given), for which the growth inhibition in test [1] (setting [7]) is -1%; in test [1] (setting [8]), 2%; in test [1] (at 50.0 µM), 7.2%; in test [2] (setting [7]), -2%; in test [2] (setting [8]), 12%; in test [2] (at 50.0 µM) it was 3.9%. Further, the growth inhibition in test [3] (setting [7]) was -3%; in test [3] (setting [8]), 1%; in test [3] (at 50.0 µM), -4.9%; in test [4] (setting [7]), -10%; in test [4] (setting [8]) it was -2%; in test [4] (at 50.0 µM), -0.05%. Further, the growth inhibition in test [5] (setting [7]) was -3%; in test [5] (setting [8]), -2%; in test [5] (at 50.0 µM) it was 4.85%; in test [6] (setting [7]) it was -1%; in test [6] (setting [8]) it was 22%; in test [6] (at 50.0 µM), 7.15%.

Consider `BrC1(c2ccccc2)C[n+]2c(-c3ccccc3)cc(-c3ccccc3)cc2-c2ccccc21` (stereo not given), for which the growth inhibition in test [1] (setting [7]) was 95% (active); in test [1] (setting [8]), 99% (active); in test [1] (at 50.0 µM) it was 89.8% (active); in test [2] (setting [7]), 96% (active); in test [2] (setting [8]), 99% (active); in test [2] (at 50.0 µM), 91.5% (active). The growth inhibition in test [3] (setting [7]) is 97% (active); in test [3] (setting [8]), 98% (active); in test [3] (at 50.0 µM) it was 91.2% (active); in test [4] (setting [7]), 95% (active); in test [4] (setting [8]) it was 99% (active); in test [4] (at 50.0 µM), 91.2% (active). Also, the growth inhibition is 37% in test [5] (setting [7]); 98% (active) in test [5] (setting [8]); 89.4% (active) in test [5] (at 50.0 µM); 97% (active) in test [6] (setting [7]); 99% (active) in test [6] (setting [8]); 91% (active) in test [6] (at 50.0 µM).

`Fc1ccc(NC(=S)SCc2ccccc2)cc1F`: the growth inhibition in test [1] (setting [7]) was 4%; in test [1] (setting [8]), 89% (active); in test [1] (at 50.0 µM) it was 97.3% (active); in test [2] (setting [7]), 2%; in test [2] (setting [8]) it was 92% (active); in test [2] (at 50.0 µM), 99% (active). Further, the growth inhibition was 5% in test [3] (setting [7]); 94% (active) in test [3] (setting [8]); 99.2% (active) in test [3] (at 50.0 µM); -6% in test [4] (setting [7]); 81% (active) in test [4] (setting [8]); 92.5% (active) in test [4] (at 50.0 µM). The growth inhibition was 6% in test [5] (setting [7]); 95% (active) in test [5] (setting [8]); 89.8% (active) in test [5] (at 50.0 µM); 0% in test [6] (setting [7]); 97% (active) in test [6] (setting [8]); 99.2% (active) in test [6] (at 50.0 µM).

Regarding `Cc1ccc(/C=N\NC(=S)N/N=C/c2ccc(C)cc2)cc1`, the growth inhibition in test [1] (setting [7]) is -6%; in test [1] (setting [8]) it was 98% (active); in test [1] (at 50.0 µM), 30.3%; in test [2] (setting [7]), 2%; in test [2] (setting [8]), 99% (active); in test [2] (at 50.0 µM) it was 40%. In addition, the growth inhibition was 2% in test [3] (setting [7]); 99% (active) in test [3] (setting [8]); 74.8% (active) in test [3] (at 50.0 µM); -43% in test [4] (setting [7]); 98% (active) in test [4] (setting [8]); 20% in test [4] (at 50.0 µM). The growth inhibition in test [5] (setting [7]) is -4%; in test [5] (setting [8]), 99% (active); in test [5] (at 50.0 µM), 94.5% (active); in test [6] (setting [7]), 0%; in test [6] (setting [8]), 98% (active); in test [6] (at 50.0 µM), 59%.

Values taken from PubChem BioAssay (NCI).
